# Results from the supplement of paper PMC7156485.
# Where “and” joins values, the source holds several entries; their conditions need not be identical. Identical values can stand only once. ± gives the standard deviation of the averaged measurements.
# Assays:
# Details in all cases: concentration: 10 µM; 24 h
# [1] = system: HCC1569; assay: cell number relative to DMSO (% of DMSO); higher = more cells (less growth inhibition / toxicity)
# Method in brief: (§1)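 For HCC1569 and TDF cells, compounds at 10 µM were applied for 24 h at 37 °C in triplicate in 384-well plates. Cells were fixed in 3.7% formaldehyde, stained for H1.0 and with DAPI, and imaged at ×10 over six fields per well. The endpoint, H1.0 nuclear intensity or cell number, is shown as percent of the plate control using the median of replicates. Positional effects were smoothed for HCC1569 only.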
# [2] = system: TDF; assay: as above
# Method in brief: as §1
# [3] = system: TDF; assay: H1.0 immunofluorescence intensity relative to DMSO (% of DMSO); higher = stronger H1.0 induction, active = 120 or more
# Method in brief: as §1
# [4] = system: HCC1569; assay: H1.0 immunofluorescence intensity relative to DMSO (% of DMSO); higher = stronger H1.0 induction, active = 140 or more
# Method in brief: as §1
# 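Throughout, for H1.0 immunofluorescence intensity relative to DMSO: TDF is a line of transformed human dermal fibroblasts of mesenchymal origin.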
# 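Throughout, for cell number relative to DMSO: TDF denotes transformed human dermal fibroblasts of mesenchymal origin.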
smiles,measurement,setting,value
COc1cc2nc(N3CCN(C(=O)c4ccco4)CC3)nc(N)c2cc1OC.Cl [Prazosin hydrochloride],cell number,[1],91.9
same,cell number,[2],99.8
same,H1.0 immunofluorescence intensity,[3],93.6 (inactive)
same,H1.0 immunofluorescence intensity,[4],106 (inactive)
NC1CCN(c2c(F)cc3c(=O)c(C(=O)O)cn(C4CC4)c3c2Cl)C1 (stereo not given) [Clinafloxacin],cell number,[1],103
same,cell number,[2],101
same,H1.0 immunofluorescence intensity,[3],94.3 (inactive)
same,H1.0 immunofluorescence intensity,[4],107 (inactive)
O=C(O)CCCc1c[nH]c2ccccc12 [Indole-3-butyric acid],cell number,[1],104
same,cell number,[2],99
same,H1.0 immunofluorescence intensity,[3],98.4 (inactive)
same,H1.0 immunofluorescence intensity,[4],86.6 (inactive)
N#Cc1c(N(CC(=O)[O-])CC(=O)[O-])sc(C(=O)[O-])c1CC(=O)[O-].[Sr+2].[Sr+2],cell number,[1],100
same,cell number,[2],109
same,H1.0 immunofluorescence intensity,[3],86.6 (inactive)
same,H1.0 immunofluorescence intensity,[4],105 (inactive)
CC(C(O)c1ccc(O)cc1)N1CCC(Cc2ccccc2)CC1.CC(C(O)c1ccc(O)cc1)N1CCC(Cc2ccccc2)CC1.O=C(O)C(O)C(O)C(=O)O (stereo not given) [Ifenprodil tartrate],cell number,[1],101
same,cell number,[2],108
same,H1.0 immunofluorescence intensity,[3],100 (inactive)
same,H1.0 immunofluorescence intensity,[4],96.7 (inactive)
CC(=O)Nc1ccc(CC(=O)O)cc1 [Actarit],cell number,[1],100
same,cell number,[2],103
same,H1.0 immunofluorescence intensity,[3],97.2 (inactive)
same,H1.0 immunofluorescence intensity,[4],96.5 (inactive)
COc1cccc(-c2cn(-c3ccc(CCN4CCC(O)CC4)cc3)c3ncnc(N)c23)c1,cell number,[1],45.9
same,cell number,[2],53.9
same,H1.0 immunofluorescence intensity,[3],127 (active)
same,H1.0 immunofluorescence intensity,[4],177 (active)
Fc1ccc(-c2c3cccc(C(F)(F)F)c3nn2Cc2ccc(F)cc2Cl)cc1,cell number,[1],100
same,cell number,[2],95.3
same,H1.0 immunofluorescence intensity,[3],92.3 (inactive)
same,H1.0 immunofluorescence intensity,[4],102 (inactive)
"CN(C)CCC(c1ccc(Cl)cc1)c1ccccn1.O=C(O)C=CC(=O)O (single isomer, unassigned; (+)) [(+)-Chlorpheniramine maleate]",cell number,[1],104
same,cell number,[2],104
same,H1.0 immunofluorescence intensity,[3],99.2 (inactive)
same,H1.0 immunofluorescence intensity,[4],88.5 (inactive)
CCC1C(=O)OCC1Cc1cncn1C.O=[N+]([O-])O (stereo not given) [Pilocarpine nitrate],cell number,[1],98
same,cell number,[2],86.9
same,H1.0 immunofluorescence intensity,[3],98.7 (inactive)
same,H1.0 immunofluorescence intensity,[4],107 (inactive)
NC(C(=O)O)C1CC(Cl)=NO1 (stereo not given) [Acivicin],cell number,[1],93.2
same,cell number,[2],68.8
same,H1.0 immunofluorescence intensity,[3],122 (active)
same,H1.0 immunofluorescence intensity,[4],108 (inactive)
CCN1CCCC1CNC(=O)c1c(O)c(Cl)cc(Cl)c1OC (stereo not drawn) [S(-)-Raclopride],cell number,[1],102
same,cell number,[2],97.5
same,H1.0 immunofluorescence intensity,[3],95.7 (inactive)
same,H1.0 immunofluorescence intensity,[4],104 (inactive)
CC(=O)O.CSC(N)=NCCCC(N)C(=O)O [S-Methyl-L-thiocitrulline acetate],cell number,[1],99.4
same,cell number,[2],108
same,H1.0 immunofluorescence intensity,[3],92 (inactive)
same,H1.0 immunofluorescence intensity,[4],97.5 (inactive)
Cc1cc(I)ccc1Nc1c(C(=O)NOCC2CC2)cc(F)c(F)c1F,cell number,[1],97.2
same,cell number,[2],95.6
same,H1.0 immunofluorescence intensity,[3],91.1 (inactive)
same,H1.0 immunofluorescence intensity,[4],116 (inactive)
Cl.Oc1ccc(Nc2nc(-c3ccc(Cl)cc3)cs2)cc1 [Sphingosine Kinase Inhibitor],cell number,[1],69.3
same,cell number,[2],75.1
same,H1.0 immunofluorescence intensity,[3],110 (inactive)
same,H1.0 immunofluorescence intensity,[4],193 (active)
NC(=O)c1cccc(N)c1 [3-aminobenzamide],cell number,[1],98.6
same,cell number,[2],102
same,H1.0 immunofluorescence intensity,[3],90.5 (inactive)
same,H1.0 immunofluorescence intensity,[4],87.7 (inactive)
CCOC(=O)C1=C(C)NC(C)=C(C(=O)OCC)C1 [Diludin],cell number,[1],97.2
same,cell number,[2],103
same,H1.0 immunofluorescence intensity,[3],93.7 (inactive)
same,H1.0 immunofluorescence intensity,[4],97.2 (inactive)
Cl.Cl.OCCN1CCN(CCCN2c3ccccc3C=Cc3ccccc32)CC1,cell number,[1],102
same,cell number,[2],98.8
same,H1.0 immunofluorescence intensity,[3],99.1 (inactive)
same,H1.0 immunofluorescence intensity,[4],106 (inactive)
"CCC1C(=O)OCC1Cc1cncn1C.Cl (single isomer, unassigned; (+)) [(+)-Pilocarpine hydrochloride]",cell number,[1],97.7
same,cell number,[2],93.1
same,H1.0 immunofluorescence intensity,[3],102 (inactive)
same,H1.0 immunofluorescence intensity,[4],101 (inactive)
CCCCCC(O)C=CC=CCC=CCCCC(=O)O (stereo not given),cell number,[1],100
same,cell number,[2],90.9
same,H1.0 immunofluorescence intensity,[3],97 (inactive)
same,H1.0 immunofluorescence intensity,[4],97.1 (inactive)
COc1cc2ncnc(Nc3cccc(Cl)c3)c2cc1OC [Tyrphostin AG 1478],cell number,[1],92.8
same,cell number,[2],94.6
same,H1.0 immunofluorescence intensity,[3],96.2 (inactive)
same,H1.0 immunofluorescence intensity,[4],119 (inactive)
CCCCCCCCCCCCCCCC(=O)OC(CC(=O)O)C[N+](C)(C)C.[Cl-] (racemic) [Palmitoyl-DL-Carnitine chloride],cell number,[1],94.9
same,cell number,[2],101
same,H1.0 immunofluorescence intensity,[3],104 (inactive)
same,H1.0 immunofluorescence intensity,[4],110 (inactive)
O=c1cc(-c2ccc(O)cc2)oc2cc(OC3OC(CO)C(O)C(O)C3O)cc(O)c12 (stereo not given) [Apigenin-7-glucoside],cell number,[1],98.2
same,cell number,[2],99.3
same,H1.0 immunofluorescence intensity,[3],93.7 (inactive)
same,H1.0 immunofluorescence intensity,[4],91 (inactive)
CC1=CCCC(C)(O)C=CC(C(C)C)C(OC(=O)c2ccc(O)cc2)C1 (stereo not given) [Feroline],cell number,[1],102
same,cell number,[2],96
same,H1.0 immunofluorescence intensity,[3],102 (inactive)
same,H1.0 immunofluorescence intensity,[4],93.3 (inactive)
O=C1CSC(c2cccc(Br)c2)N1c1cc(Cl)ccc1O (stereo not given),cell number,[1],102
same,cell number,[2],96.5
same,H1.0 immunofluorescence intensity,[3],94.8 (inactive)
same,H1.0 immunofluorescence intensity,[4],103 (inactive)
"CCCCCC=CCC=CCC=CCC=CCCCCCC(=O)O [7(Z), 10(Z), 13(Z), 16(Z)-Ocosatetraenoic Acid]",cell number,[1],100
same,cell number,[2],114
same,H1.0 immunofluorescence intensity,[3],89.2 (inactive)
same,H1.0 immunofluorescence intensity,[4],106 (inactive)
CS(=O)(=O)O.Cn1cc(C(F)(F)F)nc1-c1ccc(OCC(O)CNCCOc2ccc(O)c(C(N)=O)c2)cc1 (stereo not given),cell number,[1],97.2
same,cell number,[2],92.5
same,H1.0 immunofluorescence intensity,[3],94.5 (inactive)
same,H1.0 immunofluorescence intensity,[4],96.4 (inactive)
Cc1ccc(S(=O)(=O)C=CC#N)cc1,cell number,[1],68.3 and 78.4
same,cell number,[2],103 and 100
same,H1.0 immunofluorescence intensity,[3],98.9 (inactive) and 92.5 (inactive)
same,H1.0 immunofluorescence intensity,[4],191 (active) and 104 (inactive)
CC(CN1CCC(Cc2ccccc2)CC1)C(O)c1ccc(O)cc1.Cl (stereo not given) [Ro 25-6981 hydrochloride],cell number,[1],105
same,cell number,[2],101
same,H1.0 immunofluorescence intensity,[3],86.4 (inactive)
same,H1.0 immunofluorescence intensity,[4],96.6 (inactive)
"CN(C)C(=O)N=NC(=O)N(C)C [N,N,N',N'-Tetramethylazodicarboxamide]",cell number,[1],94.8
same,cell number,[2],103
same,H1.0 immunofluorescence intensity,[3],91.5 (inactive)
same,H1.0 immunofluorescence intensity,[4],99.2 (inactive)
CC=CC(=O)N(CC)c1ccccc1C [Crotamiton],cell number,[1],103
same,cell number,[2],98.5
same,H1.0 immunofluorescence intensity,[3],101 (inactive)
same,H1.0 immunofluorescence intensity,[4],104 (inactive)
CC1OC(OCC2OC(Oc3c(-c4ccc(O)c(O)c4)oc4cc(O)cc(O)c4c3=O)C(O)C(O)C2O)C(O)C(O)C1O (stereo not given) [Rutin],cell number,[1],107
same,cell number,[2],102
same,H1.0 immunofluorescence intensity,[3],91.6 (inactive)
same,H1.0 immunofluorescence intensity,[4],88 (inactive)
Nc1ccc2ncnc(NCCc3ccc(Oc4ccccc4)cc3)c2c1 [NF-kB Activation Inhibitor],cell number,[1],66.3
same,cell number,[2],70.7
same,H1.0 immunofluorescence intensity,[3],106 (inactive)
same,H1.0 immunofluorescence intensity,[4],164 (active)
COC(=O)C(C)(N)Cc1ccc(O)cc1.Cl (racemic) [alpha-Methyl-DL-tyrosine methyl ester hydrochloride],cell number,[1],101
same,cell number,[2],103
same,H1.0 immunofluorescence intensity,[3],93 (inactive)
same,H1.0 immunofluorescence intensity,[4],94.3 (inactive)
c1ccc(-c2cnc(Nc3ccc(OCCN4CCCC4)cc3)s2)cc1 [Flt-3 Inhibitor III],cell number,[1],80.3
same,cell number,[2],74.2
same,H1.0 immunofluorescence intensity,[3],97.1 (inactive)
same,H1.0 immunofluorescence intensity,[4],150 (active)
CCCC(=O)NCCc1c2n(c3ccc(OC)cc13)CCCc1ccccc1-2,cell number,[1],96.8
same,cell number,[2],109
same,H1.0 immunofluorescence intensity,[3],84.7 (inactive)
same,H1.0 immunofluorescence intensity,[4],100 (inactive)
CCCCCCCCCC(=O)NC(CN1CCOCC1)C(O)c1ccccc1.Cl (racemic),cell number,[1],94
same,cell number,[2],91.9
same,H1.0 immunofluorescence intensity,[3],105 (inactive)
same,H1.0 immunofluorescence intensity,[4],109 (inactive)
CN1C2CCC1CC(OC(c1ccccc1)c1ccccc1)C2.CS(=O)(=O)O (stereo not given) [Benztropine mesylate],cell number,[1],97.2
same,cell number,[2],114
same,H1.0 immunofluorescence intensity,[3],97.6 (inactive)
same,H1.0 immunofluorescence intensity,[4],97.7 (inactive)
COc1cc(-c2oc3cc(O)ccc3c(=O)c2O)ccc1O [Geraldol],cell number,[1],85.9
same,cell number,[2],73.9
same,H1.0 immunofluorescence intensity,[3],95.2 (inactive)
same,H1.0 immunofluorescence intensity,[4],99.4 (inactive)
O=[N+]([O-])c1cccc2c(Br)[nH]nc12 [3-Bromo-7-nitroindazole],cell number,[1],116
same,cell number,[2],113
same,H1.0 immunofluorescence intensity,[3],103 (inactive)
same,H1.0 immunofluorescence intensity,[4],91.9 (inactive)
Cc1c(-c2cnccn2)ssc1=S [Oltipraz],cell number,[1],105
same,cell number,[2],101
same,H1.0 immunofluorescence intensity,[3],97.9 (inactive)
same,H1.0 immunofluorescence intensity,[4],114 (inactive)
COC(=O)c1cnn(-c2ccc(F)cc2F)c1/C=N/NC(=S)NC(C)(C)C,cell number,[1],95.9
same,cell number,[2],101
same,H1.0 immunofluorescence intensity,[3],99 (inactive)
same,H1.0 immunofluorescence intensity,[4],102 (inactive)
CN(C)CCC(c1ccc(Cl)cc1)c1ccccn1 (stereo not given) [Chlorpheniramine],cell number,[1],100
same,cell number,[2],98.1
same,H1.0 immunofluorescence intensity,[3],96.2 (inactive)
same,H1.0 immunofluorescence intensity,[4],105 (inactive)
C=C1C(=O)OC2C1CCC(C)=CCCC1(C)OC21 (stereo not given) [Parthenolide],cell number,[1],65.2 ± 7.3
same,cell number,[2],50.3 ± 3.6
same,H1.0 immunofluorescence intensity,[3],119 (inactive)
same,H1.0 immunofluorescence intensity,[4],149 (active)
CCOC(OCC)P(=O)(O)CCCNCc1ccc(Cl)c(Cl)c1,cell number,[1],108
same,cell number,[2],95.6
same,H1.0 immunofluorescence intensity,[3],98.3 (inactive)
same,H1.0 immunofluorescence intensity,[4],102 (inactive)
Cc1cn(-c2cc(NC(=O)c3ccc(C)c(Nc4nccc(-c5cccnc5)n4)c3)cc(C(F)(F)F)c2)cn1 [Nilotinib],cell number,[1],100
same,cell number,[2],73.5
same,H1.0 immunofluorescence intensity,[3],101 (inactive)
same,H1.0 immunofluorescence intensity,[4],94.2 (inactive)
CCC(C)SSc1ncc[nH]1 (stereo not given) [2-(sec-butyldisulfanyl)-1H-imidazole],cell number,[1],83.7
same,cell number,[2],105
same,H1.0 immunofluorescence intensity,[3],87.7 (inactive)
same,H1.0 immunofluorescence intensity,[4],107 (inactive)
O=C(O)c1ccc2ccccc2c1O.OCc1cc(C(O)CNCCCCCCOCCCCc2ccccc2)ccc1O (stereo not given) [Salmeterol xinafoate],cell number,[1],100
same,cell number,[2],100
same,H1.0 immunofluorescence intensity,[3],97.5 (inactive)
same,H1.0 immunofluorescence intensity,[4],121 (inactive)
Cn1cnc2c1c(=O)[nH]c(=O)n2C [Theobromine],cell number,[1],104 ± 3
same,cell number,[2],99 ± 6.1
same,H1.0 immunofluorescence intensity,[3],96.4 (inactive)
same,H1.0 immunofluorescence intensity,[4],95.9 (inactive)
CC(C)=CCC(O)C1=CC(=O)c2c(O)ccc(O)c2C1=O (stereo not given) [Shikonin],cell number,[1],27
same,cell number,[2],38.8
same,H1.0 immunofluorescence intensity,[3],119 (inactive)
same,H1.0 immunofluorescence intensity,[4],111 (inactive)
